Among all 5,500 compounds or so, about 2,000 (36%) were called active. Inconclusive results (about 18%) are left out. Cut-off read from the data, not from the text of the source: active = normalized growth mostly below about 0.91 (no sharp cut-off); inconclusive = no clear call, values can overlap the other calls; inactive = mostly above about 0.92. The list shows a part of the results.
Experiment: chemical genetic growth profiling, strain panel (AID 1159580);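 note: tested at 20 µM; growth read once vehicle control cultures reached saturation at 30 °C; 1 = growth at the plate median or of vehicle wells; lower values mean less growth of the strain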
Conditions: growth OD
[1] = S. cerevisiae deletion strains, locus YAL013W, strain DEP1, stronger effect = lower value
[2] = S. cerevisiae deletion strains, locus YGR078C, strain PAC10, stronger effect = lower value
[3] = S. cerevisiae deletion strains, locus YJR075W, strain HOC1, stronger effect = lower value
[4] = S. cerevisiae deletion strains, locus YNL153C, strain GIM3, stronger effect = lower value

Measured: normalized growth

O=S(=O)(c1ccc(Cl)c(Cl)c1)N1CCN(c2ccc(C(F)(F)F)cn2)CC1
inactive: [1] 1 | S. cerevisiae deletion strains, locus YBR229C, strain ROT2, stronger effect = lower value 1.01 | S. cerevisiae deletion strains, locus YCL061C, strain MRC1, stronger effect = lower value 1.05 | S. cerevisiae deletion strains, locus YDL101C, strain DUN1, stronger effect = lower value 1.05 | S. cerevisiae deletion strains, locus YDR150W, strain NUM1, stronger effect = lower value 1.02 | S. cerevisiae deletion strains, locus YEL061C, strain CIN8, stronger effect = lower value 0.998 | [2] 1.05 | S. cerevisiae deletion strains, locus YHR030C, strain SLT2, stronger effect = lower value 1.09 | S. cerevisiae deletion strains, locus YHR087W, strain rtc3, stronger effect = lower value 1.02 | S. cerevisiae deletion strains, locus YJL187C, strain SWE1, stronger effect = lower value 1.03 | S. cerevisiae deletion strains, locus YJR043C, strain POL32, stronger effect = lower value 1.03 | [3] 1.06 | S. cerevisiae deletion strains, locus YKL190W, strain CNB1, stronger effect = lower value 1.02 | S. cerevisiae deletion strains, locus YLR039C, strain RIC1, stronger effect = lower value 1 | S. cerevisiae deletion strains, locus YLR058C, strain SHM2 (second series), stronger effect = lower value 1.02 | S. cerevisiae deletion strains, locus YLR262C, strain YPT6, stronger effect = lower value 1 | S. cerevisiae deletion strains, locus YML094W, strain GIM5, stronger effect = lower value 1.04 | S. cerevisiae deletion strains, locus YMR219W, strain ESC1, stronger effect = lower value 1.01 | S. cerevisiae deletion strains, locus YMR263W, strain SAP30, stronger effect = lower value 1.04 | [4] 1.04 | S. cerevisiae deletion strains, locus YNL298W, strain CLA4 (second series), stronger effect = lower value 1.04 | S. cerevisiae deletion strains, locus YNL322C, strain KRE1, stronger effect = lower value 1.01 | S. cerevisiae deletion strains, locus YNR030W, strain Alg12, stronger effect = lower value 1.04 | S. cerevisiae deletion strains, locus YPL055C, strain LGE1, stronger effect = lower value 1.07 | S. cerevisiae deletion strains, locus YPL241C, strain CIN2, stronger effect = lower value 1.11 | S. cerevisiae deletion strains, locus YPR135W, strain CTF4, stronger effect = lower value 0.99 | S. cerevisiae strains, strain wild type, stronger effect = lower value 1.01
active: S. cerevisiae deletion strains, locus YLR085C, strain ARP6, stronger effect = lower value 1.35 [resistant]

NCCNC(=O)c1ncsc1-c1cccc(F)c1
inactive: [1] 1.02 | S. cerevisiae deletion strains, locus YAL040C, strain CLN3, stronger effect = lower value 0.986 | S. cerevisiae deletion strains, locus YCL061C, strain MRC1 (second series), stronger effect = lower value 0.991 | S. cerevisiae deletion strains, locus YDR363W, strain ESC2, stronger effect = lower value 1.02 | S. cerevisiae deletion strains, locus YER002W, strain NOP16, stronger effect = lower value 1 | [2] 0.989 | [3] 1.01 | S. cerevisiae deletion strains, locus YMR307W, strain GAS1, stronger effect = lower value 1 | S. cerevisiae deletion strains, locus YNL128W, strain TEP1, stronger effect = lower value 0.99 | [4] 0.983 | S. cerevisiae deletion strains, locus YNL175C, strain NOP13, stronger effect = lower value 0.984 | S. cerevisiae deletion strains, locus YNL197C, strain WHI3, stronger effect = lower value 0.989 | S. cerevisiae deletion strains, locus YNL224C, strain SQS1, stronger effect = lower value 0.996 | S. cerevisiae deletion strains, locus YOR083W, strain WHI5 (second series), stronger effect = lower value 0.974
